Source: PubChem (National Center for Advancing Translational Sciences (NCATS))
Compounds with a hit are over-represented: about 0.43% of the library has one in this group of screens.
GAA glycogen: alters human alpha-glucosidase cleavage of glycogen; AID 2100; 300,000 compounds, 0.38% hits; recombinant GAA, glycogen substrate, Amplex Red glucose oxidase fluorescence; Potency, µM (series often up to 76.4 µM), most hits filed as inhibitors; P10253;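 note: the screen sought inhibitors and activators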
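Recombinant enzyme (4 nM final) with compounds titrated up to 77 uM and bovine liver glycogen (30 ug) in citrate pH 5.0, 0.01% Tween-20, 37 C 40 min. Released glucose detected by Amplex Red/glucose oxidase (Ex 573/Em 610); AC50 from Hill fits.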
GAA inh: alpha-glucosidase (human) inhibition; Potency, µM (titrated, usually from 76.9 µM), hits mostly inhibitors; purified human GAA, 4-MU-alpha-glucoside fluorescence; P10253; 200,000 compounds, 0.005% hits
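qHTS format, compound range up to 77 uM. Human lysosomal enzyme at 4 nM, 400 uM 4-MU glucoside substrate, pH 5.0, 20 min room temperature; fluorescence after alkaline stop gives activity normalized to controls.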
aGlu spleen mod: lysosomal alpha-glucosidase (human) modulation; P10253; human spleen homogenate, 4-MU-alpha-glucoside fluorescence; Potency, µM (titrated, usually from 79.9 µM), hits mostly inhibitors; 240,000 compounds, 0.006% hits; AID 2112
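AC50 values come from Hill-equation fits of concentration-response data, normalized to no-enzyme and full-activity controls. Enzyme source: 1 ug human spleen homogenate; 1 mM fluorogenic 4-MU glucoside, pH 5.0 citrate buffer, 37 C, 40 min.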
aGal spleen mod: inhibitors or activators of human alpha-galactosidase in spleen homogenate; AID 2107; Potency, µM (doses to about 80 µM), usual class: inhibitors; human spleen homogenate, 4MU-alpha-Gal fluorescence, 40 min; 240,000 compounds, 0.008% hits; P06280
Target sequence (P06280 32-429 limits assumed): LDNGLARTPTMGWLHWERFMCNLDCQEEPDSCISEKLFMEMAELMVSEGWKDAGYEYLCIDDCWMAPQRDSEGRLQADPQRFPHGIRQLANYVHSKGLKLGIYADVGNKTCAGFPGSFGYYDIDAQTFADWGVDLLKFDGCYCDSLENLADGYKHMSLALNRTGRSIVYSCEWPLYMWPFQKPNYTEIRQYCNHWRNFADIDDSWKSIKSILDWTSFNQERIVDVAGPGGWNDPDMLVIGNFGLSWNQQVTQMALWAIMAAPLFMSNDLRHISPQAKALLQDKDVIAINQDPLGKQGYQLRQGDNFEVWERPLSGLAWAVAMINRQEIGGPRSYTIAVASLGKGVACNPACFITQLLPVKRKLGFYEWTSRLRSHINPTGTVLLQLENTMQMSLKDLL
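Human spleen homogenate (1 ug) was the enzyme source, with 4-methylumbelliferyl-alpha-D-galactopyranoside (1 mM final) in pH 5.0 citrate buffer with 0.01% Tween-20. Compounds were titrated; after 40 min at 37C, NaOH/glycine stop, 4-MU fluorescence read; AC50 from Hill fits.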
GLA inh pH 4.5: inhibitors of human alpha-galactosidase A at pH 4.5 | activity change, negative = inhibition, % at 105 µM | 230,000 tested, under 10 active | purified enzyme, 4-MU-alpha-Gal fluorescence, pH 4.5 | P06280 | AID 1467
N370S GC mod: inhibitors or activators of N370S glucocerebrosidase for Gaucher disease; P04062; N370S GC spleen homogenate, 4MU-glucoside fluorescence; Potency, µM (top dose mostly 59.4 µM), most hits filed as inhibitors; 330,000 compounds, 0.092% hits; AID 2101
Of the large screens only hits and unclear results are named; the others gave an inactive call. Calls come from the whole dose curve; as a rule, active = well fitted curve in the direction sought with a large enough effect; inconclusive = small, poorly fitted or top-dose-only effect, or another doubt; inactive = no such curve, though single readings can be large; an effect the other way counts as inactive or inconclusive.

CCc1ccc(O)c(N=Cc2cccc(C)c2O)c1	GAA glycogen 16µM
CCOC(=O)CNc1c(-c2ccc(Cl)cc2)nc2cnccn12	GAA glycogen 40µM, GAA inh inconclusive
Cc1sc2ncnc(Nc3ccc(O)cc3)c2c1C	GAA glycogen inconclusive, N370S GC mod 11µM
O=[N+]([O-])c1ccc(N/N=C/c2ccc[nH]2)cc1	GAA glycogen 7.9µM (no result: N370S GC mod)
COc1ccc(S(=O)(=O)Nc2c(C(=O)O)[nH]c3ccc(OC)cc23)c(OC)c1	GAA glycogen inconclusive (no result: GAA inh, aGlu spleen mod, aGal spleen mod, GLA inh pH 4.5)
CCCC(=O)NC(=S)Nc1cccc2c(O)cccc12	GAA glycogen 8.9µM
CN=c1scc(-c2ccco2)n1/N=C/c1ccc(O)c(O)c1	GAA glycogen 5.6µM
COC(=O)c1cc(NCc2c(F)cccc2Cl)ccc1N1CCOCC1	GAA glycogen 12µM
COC(=O)[C@@H](N)Cc1ccc(O)c(O)c1	none (no result: GAA glycogen, GAA inh)
Cc1cc(Nc2ccccc2)n(-c2ccccc2)n1	GAA glycogen 12µM
Cc1cc(C(F)(F)F)nn1CC(=O)NNC(=S)Nc1ccc(Cl)cc1	none
CCCCn1c(N)c(N2CCOCC2)c(=O)n(CC(=O)NC(C)c2ccccc2)c1=O (configuration not stated)	none
O=C(CSc1nc2ccccc2c(=O)n1CCCN1CCOCC1)Nc1ccc2c(c1)OCO2	none
Cc1c(NC(C)c2cc(Cl)ccc2O)c(=O)n(-c2ccccc2)n1C (configuration not stated)	GAA glycogen 11µM
COc1ccc(Nc2nc(-c3cccs3)nc3ccccc23)cc1	N370S GC mod 1.1µM
COc1ccc(Nc2cc(C)c3c(O)cccc3n2)cc1	GAA glycogen 22µM (no result: GAA inh)
CCN(C(=O)c1coc(=O)c(Br)c1)c1ccc2c(c1)OCO2	GAA glycogen 18µM, GAA inh inconclusive
CC(C)c1ccc(NC(=O)CSc2nc(=O)n(CCCN3CCOCC3)c3c2CCC3)cc1	none (no result: GAA glycogen, GAA inh, aGlu spleen mod, aGal spleen mod, GLA inh pH 4.5)
Cc1ccc(S(=O)(=O)N/N=C/c2ccc(O)cc2O)cc1[N+](=O)[O-]	GAA glycogen 25µM (no result: GAA inh)
COc1ccc(-c2nc3cccc(C)n3c2NCC2CCCO2)cc1O (configuration not stated)	none
COc1cc(-c2nc3ccccn3c2NCC2CCCO2)ccc1O (configuration not stated)	GAA glycogen 28µM
O=C(N/N=C/C1CC=CCC1)c1cc(Br)ccc1O (configuration not stated)	GAA glycogen inconclusive
CCNC(=S)N/N=C(\C)c1ccc2ccccc2c1OC(F)F	GAA glycogen 50µM
O=C(NNc1c2ccccc2nc2ccccc12)c1ccc(O)cc1O	GAA glycogen 28µM
COc1cccc(-c2nc(N(C)C)c3ccccc3n2)c1	none (no result: GAA glycogen, GAA inh, GLA inh pH 4.5)
CCCCCC1(C)NC(=S)N(c2ccccc2)N1 (configuration not stated)	GAA glycogen 35µM
Oc1ccc(Nc2nc(-c3cccnc3)cs2)cc1	GAA glycogen 18µM (no result: GAA inh, aGlu spleen mod, aGal spleen mod, GLA inh pH 4.5)
COc1ccc(NCC(=O)Nc2ccc(C#N)cc2)cc1Cl	GAA glycogen inconclusive
Cc1cc(NC(=O)CCS(=O)(=O)c2ccc3c(c2)NC(=O)C(C)S3)ccc1Br (configuration not stated)	N370S GC mod 8.9µM (no result: GAA glycogen, GAA inh, aGlu spleen mod, aGal spleen mod, GLA inh pH 4.5)
CCOC(=O)c1sc(NC(=O)c2nc3nc(C)cc(C(F)F)n3n2)c(C(=O)OC)c1C	none (no result: GAA inh, aGlu spleen mod, aGal spleen mod, GLA inh pH 4.5, N370S GC mod)
COc1ccc(C(C)=O)c2c(O)cccc12	GAA glycogen 40µM
C(C#CCCCCCCCCC[n+]1ccccc1)#CCCCCCCCCC[n+]1ccccc1	N370S GC mod 11µM (no result: GAA glycogen, GAA inh, aGlu spleen mod, aGal spleen mod, GLA inh pH 4.5)
CC(=O)Cc1cc(O)c2ccccc2c1OC(=O)c1ccccc1	GAA glycogen 8.9µM, GAA inh inconclusive
CC1CCc2c(nc3ncnn3c2NCCc2ccccc2F)C1 (configuration not stated)	GAA glycogen 4µM
O=C1c2ccccc2-c2cccc(NS(=O)(=O)c3ccc(C(F)(F)F)cc3)c21	GAA inh inconclusive
O=c1n(-c2ccccc2)c(=O)n2n1CCCC2	none
CN1C(=O)/C(=C\c2ccco2)N=C1c1ccc(Cl)cc1Cl	none (no result: GAA inh)
CC(=O)Oc1c(C)cc(O)c2ccccc12	GAA glycogen 14µM
COc1cc(C2NC(=O)NC(C)=C2C(=O)OCc2ccc(C)cc2)cc(OC)c1OC (configuration not stated)	none (no result: GAA inh, aGlu spleen mod, aGal spleen mod, GLA inh pH 4.5)
O=C(CSc1ncnc2ccccc12)NCCCO	none
Oc1ccc(Nc2nc(-c3ccc(O)cc3)cs2)cc1	GAA glycogen 25µM, N370S GC mod 16µM
N#CC1=C(N)n2c(s/c(=C\c3cccs3)c2=O)=C(C#N)C1c1cccs1 (configuration not stated)	none
Cc1[nH]n(-c2ccccc2)c(=O)c1/C=N/NC(=O)c1ccccc1F	none (no result: GAA inh, aGlu spleen mod, aGal spleen mod, GLA inh pH 4.5)
O=[N+]([O-])c1ccc(N/N=C/c2cccc(O)c2O)cc1	GAA glycogen inconclusive (no result: GAA inh, aGlu spleen mod, aGal spleen mod, GLA inh pH 4.5)
Cc1cccc(C=Nc2ccc3c4c(cccc24)CC3)c1O	GAA glycogen 14µM
Cc1ccc(SCc2[nH]nc3c2C(c2cccnc2)C(C#N)=C(N)O3)cc1 (configuration not stated)	none
COc1ccc(N=Cc2sc(O)c3ccccc23)cc1	GAA glycogen 20µM
O=C(c1nc2ccccn2c1CNCCn1ccc2ccccc21)N1CCOCC1	none (no result: GAA inh)
NNC(=O)CN1C(c2ccccc2)=Nc2ccc(Br)cc2C1c1ccccc1 (configuration not stated)	N370S GC mod 40µM
c1ccc(-c2ccc3c(c2)NCCN3)cc1	GAA glycogen 8.9µM (no result: GAA inh)
CC1CCc2c(nc3ncnn3c2N2CCN(c3ccccc3F)CC2)C1 (configuration not stated)	aGal spleen mod inconclusive
Cc1[nH][nH]c(=O)c1C(c1ccc(-c2ccc(F)cc2)o1)c1c(C)[nH][nH]c1=O	GAA glycogen inconclusive
CCOC(=O)CNc1c(-c2ccc(F)cc2)nc2cnccn12	GAA glycogen 12µM
Cc1[nH][nH]c(=O)c1C(c1ccc(-c2ccc(Cl)c(Cl)c2)o1)c1c(C)[nH][nH]c1=O	GAA glycogen 32µM
CCOC(=O)c1ccc2nc(NC(NC(C)=O)(C(=O)OC)C(F)(F)F)sc2c1 (configuration not stated)	none
COc1ccc(-c2nc(-c3ccccc3)c(-c3cc([N+](=O)[O-])ccc3C)[nH]2)cc1O	GLA inh pH 4.5 inconclusive
CCCC(=O)NC(=S)Nc1ccccc1C(=O)OC	none
CCOC(=O)Cc1csc(NC(=O)NC2(C(F)(F)F)Oc3cc(Cl)c(Cl)cc3O2)n1	GAA glycogen 8.8µM
COc1ccc(N=Cc2c(O)c3ccccc3n2C(C)=O)cc1	none (no result: GAA inh)
Cc1ccc(S(=O)(=O)N/N=C/c2cc([N+](=O)[O-])ccc2O)cc1[N+](=O)[O-]	none
